# Compounds with a hit are over-represented: about 12% of the library has one in this group of screens.
# Pf growth 48h – Primary qHTS for delayed death inhibitors of the malarial parasite plastid, 48 hour incubation | P. falciparum luciferase growth in erythrocytes, 48 h | Potency, µM (top dose mostly 28.7 µM), for inactives: top-dose activity change, negative = inhibition, actives largely listed as inhibitors | hit rate 5.9% among 310,000 | AID 504832, 2011; note: % is set by controls: 0 for no effect and ±100 for the full control effect
#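 Growth was read as firefly luciferase luminescence after a 48 h, 37 C, 5% CO2 exposure of compounds to reporter-bearing P. falciparum cultures (0.1% parasitemia, 2% hematocrit final) in Albumax-supplemented RPMI 1640.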
# Sm TGR inh – qHTS Assay for the Inhibitors of Schistosoma Mansoni Peroxiredoxins; Schistosoma mansoni thioredoxin glutathione reductase (TGR), Q962Y6; purified TGR, DTNB reduction, TNB absorbance 405 nm; Potency, µM (top dose mostly 114 µM), inactives show top-dose activity change, negative = inhibition, hits mostly inhibitors; hit rate 3% among 360,000; AID 485364, 2010; note: % is set by controls: 0 for no effect and ±100 for the full control effect; nearly all actives have a fitted effect of over 60% in size
#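 First, TGR (20 nM dispensed) and NADPH were mixed with compound. Second, a 15 min room-temperature incubation followed. Third, further NADPH and then DTNB were added to start the reaction. Finally, TNB absorbance was monitored kinetically.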
# SARS PLP yeast – qHTS of Yeast-based Assay for SARS-CoV PLP | hit rate 0.19% among 330,000 | Potency, µM (series often up to 32.9 µM), for the others: at the highest dose activity, positive = growth rescue, hits mostly activators | S. cerevisiae expressing SARS-CoV PLpro, growth rescue; calls by dose curve; note: 0% is about no effect; nearly all actives have a fitted effect of over 55% in size
# Pf growth 96h – Primary qHTS for delayed death inhibitors of the malarial parasite plastid, 96 hour incubation; Potency, µM (series often up to 28.7 µM), for inactives: top-dose activity change, negative = inhibition, actives largely listed as inhibitors; P. falciparum luciferase reporter growth, 96 h; hit rate 6.9% among 320,000; note: % is set by controls: 0 for no effect and ±100 for the full control effect
#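 Delayed-death screen, second-generation endpoint: infected erythrocytes, 2% hematocrit, 0.05% parasitemia final; 96 hours at 37 C, 5% CO2; luciferase detection reagent; luminescence decrease equals reduced growth.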
# Starred values were filed as active, the others as inactive; ? = inconclusive; . = no result given; [ ] = dose if it differs, or a comment. Unless noted, calls come from the whole dose curve; as a rule, active = well fitted curve in the direction sought with a large enough effect; inconclusive = small, poorly fitted or top-dose-only effect, or another doubt; inactive = no such curve, though single readings can be large; an effect the other way counts as inactive or inconclusive. Potency is the fitted concentration of half-maximal effect.
SMILES,Pf growth 48h,Sm TGR inh,SARS PLP yeast,Pf growth 96h
O=C(CN1CCc2cc3c(cc2C1)OCCCO3)Nc1cccc(Br)c1,11%,14%,-4%,?
Cc1ccc2c(CC(=O)NCC3(N4CCOCC4)CCCCC3)coc2c1C,?,-3%,9%,9.3µM*
Cc1cc(S(=O)(=O)NCC(C)C)ccc1OCC(=O)NCc1ccccn1,2%,-1%,.,.
C/C(=N\NC(=S)Nc1ccccc1)C1Cc2ccccc2C(=O)O1 (stereo not drawn),10µM*,-20%,1%,?
Cc1nc(C)c(C(=O)N2CCCC(CCC(=O)NCc3ccc(F)c(F)c3)C2)s1 (stereo not drawn),-4%,5%,0%,9.3µM*
O=C(COC(=O)c1cc(S(=O)(=O)N2CCOCC2)ccc1F)c1ccccc1,.,.,2%,.
Cc1cc2nsnc2c(S(=O)(=O)N2CCN(C)CC2)c1C,-6%,-4%,6%,6%
O=C(Nc1ccc(F)cc1Cl)c1cnc(N2CCOCC2)c2ccccc12,.,-5%,.,.
C=C(C)CSc1cc(C)c(C#N)c2nc3ccccc3n12,?,3.2µM*,-42%,?
Cc1noc(Cn2c(=O)c3ccccc3n(CC(=O)Nc3cccc(Cl)c3C)c2=O)n1,.,-5%,.,.
O=C(OCC#CCNc1nnc(-c2cccc3ccccc23)o1)c1cccs1,?,18µM*,-3%,5%
Cc1ccc(-c2ccc(CCC(=O)O)o2)cc1,-3%,13µM*,-20%,97%
CC(C)Cn1c(-c2csc3c2CCCC3)n[nH]c1=S,12µM*,14%,-3%,?
O=C(O)CN1C(=O)/C(=C/C=C/c2ccccc2)SC1=S,17%,-8%,6%,14%
O=C(CCSc1ccccc1)NCCSCc1ccco1,119%,-36%,-21%,?
Cc1ccc(C(=O)NC(=S)NCC2CCCO2)cc1Br (stereo not drawn),70%,56µM*,3%,76%
CCCOc1c(Br)cc(C(=O)OCC(=O)NC(=O)c2cccn2C)cc1OC,-13%,-3%,4%,-17%
Cc1nc(N2CCOCC2)c2c(C(=O)NCCc3ccccc3)c(C)oc2n1,.,3%,.,.
O=C(CN1C(=O)NC2(CCCCC2)C1=O)N1CCN(c2ncccn2)CC1,8%,9%,-1%,-8%
NC(=S)N=Nc1c(O)[nH]c2ccccc12,45%,-6%,?,?
COc1ccc([N+](=O)[O-])cc1NCC(=O)Nc1cccc(S(=O)(=O)N2CCCC2)c1,5.2µM*,-2%,-3%,?
Cc1cc(C)nc(/N=C(\N)Nc2ccc(OCc3ccccc3)cc2)n1,?,18%,0%,47%
COc1ccc(C2CCCN2C(=S)Nc2ccc(C)cc2C)cc1OC (stereo not drawn),-25%,-2%,10%,39%
CCOC(=O)c1ccc(NC(=O)C2Cc3ccccc3C(=O)O2)cc1 (stereo not drawn),.,0%,.,.
CCCc1cc(=O)oc2cc(C)cc(OC(C)C(=O)NCC3CCC(C(=O)O)CC3)c12 (stereo not drawn),0%,5%,4%,?
SMILES,Pf growth 48h,Sm TGR inh,SARS PLP yeast,Pf growth 96h
COc1ccc(C(=O)CC2(O)C(=O)N(Cc3ccccc3)c3ccc(Br)cc32)cc1 (stereo not drawn),.,7%,.,.
COc1ccc(C(=O)NC(=S)N(C)C2CCCCC2)cc1,-11%,-17%,9%,12µM*
COc1cc(NC(=O)COc2ccc(F)cc2)nc(OC)n1,12%,1%,-1%,13µM*
O=C(CSc1cccc2cccnc12)NCc1ccco1,10%,45µM*,0%,56%
COc1ccc(S(=O)(=O)N2CCC3(CC2)OCCN3S(=O)(=O)c2ccc(OC)cc2)cc1,?,-21%,-3%,9.3µM*
CCC(c1nnnn1Cc1ccco1)N(CCN1CCOCC1)Cc1cc2cc(C)ccc2[nH]c1=O (stereo not drawn),?,45µM*,5%,?
Cc1cc(OCCCCCNCCO)cc(C)c1Cl,.,3%[11.4 µM],-7%,13µM*
c1ccc(Cn2c(SCc3nc4ccccc4s3)nnc2-c2ccco2)cc1,26%,13µM*,-9%,.
O=C(Nc1ccc(N2CCCC2)cc1)C(c1ccccc1)c1ccccc1,.,?,0%,4.7µM*
COc1ccc(NC(=O)COc2ccccc2)cc1NC(=O)c1ccco1,30%,-6%,3%,206%
O=C1CCCC2=C1C(c1ccccc1O)C1=C(CCCC1=O)O2,.,1%[11.4 µM],?,8.3µM*
COc1ccc(Cl)cc1C(=O)NNC(=O)C1CCCO1 (stereo not drawn),19%,-9%,-1%,29%
COc1ccc(CN2CC(=O)N3[C@H]4c5ccc(OC)cc5OC[C@@H]4[C@H](c4ccccc4)[C@]3(C)C2=O)cc1,4.7µM*,3%,-26%,?
CCOc1ccc(C(c2c(O)cc(C)n(Cc3ccco3)c2=O)N2CCN(C)CC2)cc1 (stereo not drawn),.,7.9µM*,.,.
CN1CCCN=C1/C=C/c1cccs1,15%,-23%,?,-17%
C[C@H](CO)N1C[C@H](C)[C@@H](CN(C)Cc2ccccc2)Oc2c(NS(=O)(=O)c3ccccc3)cccc2C1=O,.,.,-16%,.
COc1cc(-c2nc(CN3CCN(CC(C)C)C(=O)[C@@H]3C)c(C)o2)ccc1F,9.3µM*,-27%[57.1 µM],0%,-29%
CCCCNC(=O)[C@@](CC)(ONc1ccccc1C(F)(F)F)c1cccc2ccccc12,8.3µM*,-5%,-3%,?
O=C(O)c1cc(N2N=C(C(F)(F)F)/C(=C/C=C/c3ccco3)C2=O)ccc1Cl,42%,10µM*,-1%,?
CC(=O)c1cccc(NC(=O)C2CCN(S(=O)(=O)c3ccc4c(c3)CCCN4C(C)=O)CC2)c1,.,-10%,.,.
COC(=O)C1CCN(c2csc3ccc(Cl)cc3c2=O)CC1,.,-9%,.,.
CCOC(=O)c1c(-n2cnnn2)sc2c1CCCC2,41%,0%,-3%,10%
CCn1cc(C(=O)O)c(=O)c2cc(F)c(N3CCN(C(=S)NC(=O)c4ccccc4)CC3)cc21,?,-5%,-2%,?
CCNC(=O)N1CCC(n2nccc2NC(=O)CCCc2ccccc2)CC1,1%,2%,-3%,13µM*
CCOc1ccc(/C=C/C2=CC(C)(C)NC(=S)N2)cc1,?,8.9µM*,2%,359%

# Source: PubChem
